TbREL1 inh: TbREL1 inhibition, primary screen | P86926 | TbREL1 RNA ligation, FRET fluorescence | inhibition, % at 9.66 µM | hit rate 0.49% among 89,000 | AID 1117264;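 active = inhibition above the mean inhibition across all screened compounds plus 3 SD, cut at about 11% in these data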
Target sequence (P86926 whole entry, looked up): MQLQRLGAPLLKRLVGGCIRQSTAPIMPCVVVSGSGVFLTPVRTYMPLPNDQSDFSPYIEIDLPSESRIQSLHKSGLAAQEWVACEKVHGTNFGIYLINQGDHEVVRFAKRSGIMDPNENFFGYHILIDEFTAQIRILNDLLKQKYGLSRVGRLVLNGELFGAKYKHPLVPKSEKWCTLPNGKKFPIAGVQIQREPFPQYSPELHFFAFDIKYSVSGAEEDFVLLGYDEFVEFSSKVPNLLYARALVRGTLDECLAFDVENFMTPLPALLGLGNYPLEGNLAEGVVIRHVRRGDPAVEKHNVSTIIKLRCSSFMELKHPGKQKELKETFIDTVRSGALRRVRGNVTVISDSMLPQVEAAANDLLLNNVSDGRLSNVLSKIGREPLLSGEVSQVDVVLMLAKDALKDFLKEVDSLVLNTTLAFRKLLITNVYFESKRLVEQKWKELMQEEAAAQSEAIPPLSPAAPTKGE
TbREL1 conf: TbREL1 inhibition, confirmation. shares compounds with TbREL1 inh. TbREL1 RNA ligation, FRET fluorescence. inhibition, % at 9.66 µM. hit rate 37% among 390. AID 1117282;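 active = mean inhibition across replicates above a set limit taken from the earlier primary screen, cut at about 11% in these data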
Of the large screens only hits and unclear results are named; the others gave an inactive call (follow-up assays come after a bar, where shown); ! = not confirmed by another sample. The sample as a whole holds a higher share of hits than the screen did.

COc1ccc(C2Nc3ccccc3C(=O)N2Cc2ccccc2)cc1COc1ccc(NC(C)=O)cc1 (stereo not drawn)	none
CCCCCCNC(=O)c1c(N)[nH]c(C(=O)c2ccccc2)c1-c1ccc(O)cc1	none
O=C(O)c1cccc(S(=O)(=O)N(Cc2ccccc2)c2ccc(Cl)cc2)c1	none
Cc1ccc(-n2c(SCC(=O)Nc3ccc(OCc4ccccc4)cc3)nnc2-c2ccccc2)cc1	none
C=CCn1c(CNC(=O)c2ccccc2F)nnc1SCC(=O)NC(C)c1ccccc1 (stereo not drawn)	TbREL1 inh 12 | TbREL1 conf inactive
O=C(Cc1ccccc1F)N1CCC(n2nnc3ncccc32)CC1	none
O=C(O)CCc1ccc(-c2ccccc2)n1CC(=O)O	none
COC(=O)C1=C(C)N(Cc2ccccc2)C(=NCc2ccccc2)N[C@H]1c1ccccc1	none
O=C(CCNc1ccc(Cl)cc1)c1cccs1	none
S=C(NCc1ccc(Cl)c(Cl)c1)NCc1ccco1	none
COc1ccc(Cl)cc1NC(=S)N1CCN(c2ncccn2)CC1	none
Oc1ccc(CNc2ccc(C(F)(F)F)cc2F)c2cccnc12	TbREL1 inh 12.6 | TbREL1 conf inactive
N#Cc1ccccc1NC(=S)Nc1ccc(F)cc1	none
C=CCc1ccc(OCCCNCc2ccccc2)c(OC)c1	TbREL1 inh 12 | TbREL1 conf inactive
CN1CCc2nc(SCC(=O)Nc3ccc(OC(F)(F)F)cc3)c(C#N)c(-c3cccs3)c2C1	TbREL1 inh 12.5 | TbREL1 conf inactive
O=C(NC1CCCCN(Cc2cccc(Cl)c2)C1=O)c1c(F)cccc1F (stereo not drawn)	none
O=C(CNS(=O)(=O)c1ccc(Cl)s1)N1CCN(c2ccccn2)CC1	none
O=C(/C=C/c1cccc([N+](=O)[O-])c1)Nc1cc(C(=O)O)cc(C(=O)O)c1	none
CCCCCOc1ccc(C(=O)Nc2ccc(S(=O)(=O)Nc3cc(C)on3)cc2)cc1	none
CC1=C(C(=O)N(C(C)C)C(C)C)CC(CC(=O)NCCCN(C)C)C(=O)N1Cc1ccc(C(C)(C)C)cc1 (stereo not drawn)	TbREL1 inh 17 | TbREL1 conf inactive
COC(=O)C1=C(C)N(Cc2cccc(C(F)(F)F)c2)C(=NCc2ccc(OC)cc2)NC1c1ccccc1C(F)(F)F (stereo not drawn)	TbREL1 inh 12.0 | TbREL1 conf 23.4
CCCC(=O)Nc1nnc(SCC)s1	none
CC(=O)CCc1ccc(OCCCCN2CCC(Cc3ccccc3)CC2)cc1	none
CN=c1scc(C)n1/N=C/c1ccc(O)c(O)c1O	TbREL1 inh 27.9 | TbREL1 conf 37.9
Cc1ccc(-c2c(NC(=O)c3cccc(C)c3)nc3ncccn23)cc1	none
CN1C2=N[C@@H](c3ccccc3)CC(=O)N2/C(=C\c2ccccc2)[C@H]1c1ccccc1	none
N#Cc1c(SCC(=O)Nc2nccs2)sc2c(O)cc(=O)[nH]c12	TbREL1 inh 37.9 | TbREL1 conf 23.0
NC(=O)C1CCN(c2ncc(Br)cn2)CC1	none
COCCNc1nc(NCc2cccs2)nc2ccsc12	none
O=C(NC1(O)C(=O)c2ccccc2C1=O)c1ccccc1	TbREL1 inh 22.4 | TbREL1 conf 48.7
O=C(NCCN1CCC(Cc2ccccc2)CC1)C1CCCN(S(=O)(=O)c2cccs2)C1 (stereo not drawn)	none
C[C@@H](NCCCn1cnc2c(OCc3ccccc3)ncnc21)c1cccc2ccccc12	TbREL1 inh 13 | TbREL1 conf 13
O=C(NCc1c(F)cccc1F)C1C2C=CC3(CN(Cc4ccccc4)C(=O)C13)O2 (stereo not drawn)	none
CCOc1ccc(C(=O)O)cc1OC	none
O=C(O)c1ccc(S(=O)(=O)c2ccc3c(c2)C(=O)N(NC(=O)c2ccc(O)cc2)C3=O)cc1	TbREL1 inh 12 | TbREL1 conf inactive
CC(O)c1nc2ccccc2n1C/C=C/c1ccccc1 (stereo not drawn)	none
O=C(O)CCN1C(=O)/C(=C/c2cccc(OCc3ccc(F)cc3)c2)SC1=S	none
C=CCN=C1NC(c2ccc(C(F)(F)F)cc2)C(C(=O)OC)=C(C)N1Cc1ccccc1C(F)(F)F (stereo not drawn)	none
C=CCn1c(SCc2c(Cl)cccc2Cl)nnc1-c1cccc(C)c1	none
CC(=O)/C(N=Nc1ccc(C(=O)O)cc1[N+](=O)[O-])=C(\C)O	TbREL1 inh 12 | TbREL1 conf inactive
CSc1ccccc1NC(=O)CCc1ccccc1	none
COc1ccc(NC(=O)CSc2nc(C)c3c(c2C#N)CCCC3)cc1	none
O=C(c1ccc(F)cc1F)N(Cc1ccccn1)CC1CCCO1 (stereo not drawn)	none
COC(=O)C1=C(C)N(Cc2ccc(F)cc2)C(=S)NC1c1cccc(F)c1 (stereo not drawn)	none
COC(=O)[C@@H](Cc1ccccc1)NC(=O)[C@H]1O[C@@H](n2cnc3c(=O)[nH]c(N)nc32)[C@H](O)[C@@H]1O	none
O=C(CSc1nnc(-c2cccnc2)n1-c1ccc(Cl)cc1)Nc1ccc(S(=O)(=O)Nc2nccs2)cc1	none
CN1CCCCC(NC(=O)c2c(F)cccc2F)C1=O (stereo not drawn)	none
C=CCn1c(COc2ccc(C)cc2)nnc1SCc1ccc([N+](=O)[O-])cc1	none
CCCCC(=O)N1CCC(NS(=O)(=O)c2ccc3c(c2)CCN3C(C)=O)CC1	none
C=CCn1c(CCNC(=O)c2ccccc2F)nnc1SCC(=O)Nc1nc(C)cs1	none
N#CCSc1nc2ccccc2o1	none
CN(CC(=O)Nc1cccc(F)c1)CC(=O)Nc1cccc2ccccc12	none
c1ccc(OCCNc2nc(NCC3CC3)nc3cc(-c4ccccc4)sc23)cc1	none
CCN(CC)S(=O)(=O)c1ccc(C(C)NCC(=O)Nc2ccccc2C(=O)NC2CC2)cc1 (stereo not drawn)	none
CCOC(=O)c1ccc(NC2c3ncccc3C(=O)N2Cc2ccc(F)cc2)cc1 (stereo not drawn)	none
Cc1cnc(C)c(Nc2nc(C(N)Cc3ccc(Cl)cc3)cs2)n1 (stereo not drawn)	TbREL1 inh 11 | TbREL1 conf inactive
C[C@@H]1CN=C2N(CCNC(=O)CCC3CCCCC3)[C@H](Cc3ccc(O)cc3)CN21	none
C#CCOCCOCCOCCNc1nc(N2CCN(C(=O)[C@H]([C@@H](C)CC)n3cc([C@@H](N)Cc4ccc(O)cc4)nn3)CC2)nc(N2CCN(C(=O)[C@H]([C@@H](C)CC)n3cc([C@@H](N)Cc4ccc(O)cc4)nn3)CC2)n1	none
O=C(O)c1ccc(S(=O)(=O)c2ccc3c(c2)C(=O)N(CC2CCCO2)C3=O)cc1 (stereo not drawn)	none
O=C(CN1CCN(S(=O)(=O)c2ccc(F)cc2)CC1)Nc1ccccc1C(=O)NC1CC1	none
Cc1nc2cc(C(=O)N3CCN(C(=O)C(C)(C)C)CC3)ccc2n1C1CCCC1	none
COc1ccc(-n2c(SCC(=O)NCCCSC)nnc2-c2ccncc2)cc1	none
CN(CCc1ccccc1)C(=O)c1cc2ccccn2n1	none
COCCN=C1N[C@@H](c2ccc(Br)cc2)C(C(=O)OC)=C(C)N1Cc1ccccc1	none
C[C@H]1[C@@H](OC(=O)Nc2ccc(C#N)cc2)CC[C@@]23CCCN2C(=O)CCC[C@@H]13	none
Cc1cc(NS(=O)(=O)c2ccc(NC(=O)CSc3nnc(SCc4ccc(Cl)cc4)s3)cc2)nc(C)n1	none
CCOC(=O)[C@]12CCCC=C1N(Cc1ccc(OC)cc1)C(=O)[C@@H]2CC(=O)NCc1ccccc1	none
CCN(CC)CCCNC(=O)CC1Oc2ccccc2NC1=O (stereo not drawn)	none
C[c-]1[c-](C)[c-](C)[c-](C)[c-]1C.[Fe].c1cc2nccc(N3CCCC3)[c-]2c1 (stereo not drawn)	TbREL1 inh 14.1 | TbREL1 conf 15.9!
Cc1cc(C)nc(N2CCC(C(=O)N(C)CCc3ccccc3)CC2)n1	none
Cc1ccc(S(=O)(=O)N2CCCC2C(=O)N2CCN(c3ccccc3)CC2)cc1 (stereo not drawn)	none
NC(=O)c1c(N)[nH]c(C(=O)c2ccccc2)c1-c1cccc2ccccc12	none
COC(=O)c1cc(S(=O)(=O)N2CCN(c3ccccc3Cl)CC2)cn1C	none
Cc1ccccc1NC(=O)[C@H]1CC(=O)O[C@@H]1c1ccccc1	none
